The panel holds about 83,000 compounds, 20% with a hit somewhere; the sample as a whole holds those more often.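 The endpoint reported here, percent growth, reads 100 for growth as untreated, 0 for no net growth and -100 for all cells dead.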 The source made the active and inactive calls. How the source made its calls: active means growth percent below 10; inactive means the rest.

For this assay, the system named is SF-539 CNS. The assay can be described thus: NCI-60 one-dose screen, 48 h (100 = growth as untreated, 0 = no growth, -100 = all killed). To be noted: 10 µM unless noted.
For `CC(=O)c1c(C)[nH]c(-c2nc3ccc(N4CCN(C)CC4)cc3[nH]2)c1-c1ccc(N(C)C)cc1`, the growth is 39.3% (inactive).
The value for `CC(=O)c1c(C)[nH]c(-c2nc3ccc(N4CCN(C)CC4)cc3[nH]2)c1-c1ccc(OCC2CCOCC2)cc1` was 40.2% (inactive); that for `CC/C=C\C[C@H]1CC=C2C(=O)C=C[C@@H]2CC=CCCCC(=O)O[C@@H](CCCCC)CC=C2C(=O)C=C[C@@H]2CC=CCCCC(=O)O[C@@H](CCCCC)CC=C2C(=O)C=C[C@@H]2CC=CCCCC(=O)O[C@@H](CCCCC)CC=C2C(=O)C=C[C@@H]2CC=CCCCC(=O)O1` was 1.99% [7.9 µM] (active).
With `O=C1c2cccc3cccc(c23)C(=O)N1CC#Cc1ccc2c3c(cccc13)C(=O)N(CCN1CCNCC1)C2=O` the figure was 10.2% (inactive).
The value for `COc1ccc(NC(=O)c2ccc3c(c2)nc(-c2cc4ccccc4[nH]c2=O)n3-c2cc(C(C)(C)C)[nH]n2)cc1` was 94.9% (inactive); that for `CC(=O)NC1=C(C#N)C(c2ccccc2Cl)c2c(ccc3ccccc23)O1` (centres undefined) was 58.4% (inactive).
For the compound `CC(C)(C)c1[nH]nc2c1C(c1cc3ccccc3[nH]c1=O)Nc1cc(C(=O)OCc3ccccc3)ccc1N2` (centres undefined), the growth is 66.1% (inactive).
Regarding `CC1(C)C=CC[C@]2(C)[C@H]3CC[C@@H]4[C@H]5[C@H](C(=O)/C=C/c6cccnc6)CC[C@]5(CO)CC[C@@]4(C)[C@]3(C)CC[C@@H]12`, the growth is -96.2% (active).
The value for `CC1(C)[C@@H](O)CC[C@]2(C)[C@H]3CC[C@@H]4[C@H]5[C@H](C(=O)/C=C/c6ccc(C(F)(F)F)cc6)CC[C@]5(CO)CC[C@@]4(C)[C@]3(C)CC[C@@H]12` was 55.1% (inactive).

These data come from PubChem BioAssay (NCI).
